# In PubChem BioAssay (NCI):
# This is part of a sample that, as a whole, favours compounds with a hit. Of some 83,000 tested, about 20% had one in any assay.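 Testing used 96-well plates and a 48-hour single-concentration exposure. Example: -40 means 40% of the starting cells died.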 Unmarked numbers belong to inactive results. The source made the active and inactive calls. How the source made its calls: active means growth percent below 10; inactive means the rest.
# Tested on: UO-31 renal
# Test: NCI-60 one-dose screen, 48 h (100 = growth as untreated, 0 = no growth, -100 = all killed)
# Conditions: 10 µM
row,Structure (SMILES),growth [%]
1,CC1=N/C(=C\c2ccc(N(C)C)cc2)C(=O)N1CCc1ccc(S(N)(=O)=O)cc1,87.9
2,CC(C)(C)Nc1nc2cc(Cl)c(Cl)cc2nc1S(C)(=O)=O,90
3,CNC(=O)c1cc(-c2ccc(NC(=O)Nc3ccc(C)cc3)cc2)nc2cccnc12,63.9
4,COc1cccc(-c2ccc(/C=N/NC(=O)c3[nH]c4ccc(Br)cc4c3-c3ccccc3)o2)c1,39.2

# Tested on: TK-10 renal
# Test: as above
# Conditions: 10 µM
row,Structure (SMILES),growth
1,O=C(CSc1ccc(-c2ccc(Cl)cc2)nn1)Nc1ccc(Cl)c(C(F)(F)F)c1,66%
2,COc1cc(/C=N/NC(=O)c2ccc3nc(-c4ccc(Cl)cc4)[nH]c3c2)cc(OC)c1OC,37.4%
3,COc1cnc2c(c1)C(=O)c1c-2n(CCCNCCO)c(=O)c2cc(OC)c(OC)cc12,101%
4,NC1=NC(c2ccccc2Cl)N=C(Nc2nn[nH]n2)N1 (stereo not drawn),99.6%
5,O=C1NC(=NC23CC4CC(CC(C4)C2)C3)N/C1=C\c1ccc2ncccc2n1,9.19% (active)
6,COc1cccc(/C=C2\N=C(C)N(CCc3ccc(S(N)(=O)=O)cc3)C2=O)c1,97.6%
7,CC1(C)[C@@H](NCO)CC[C@]2(C)[C@H]3C(=O)C=C4[C@@H]5C[C@](C)(CO)CC[C@]5(C)CC[C@@]4(C)[C@]3(C)CC[C@@H]12,107%
8,CN1CCN(Cc2ccc(NC(=O)c3cncc(C#Cc4cnc5ccc(N[C@H]6CCOC6)nn45)c3)cc2C(F)(F)F)CC1,-69.8% (active)
9,N#Cc1c(NC(=O)c2ccc(C(F)(F)F)cc2C(F)(F)F)sc2c1CCC(=O)C2,-27.8% (active)
10,COc1ccccc1[C@H]1C(C(=O)c2ccc(O)cc2)C2(N[C@@H]1c1ccccc1)C(=O)Nc1ccc(Br)cc12 (stereo partly drawn),51%
11,CN(CCF)c1ccc(/C=C/C(=O)c2ccc(N)cc2O)cc1,100%
12,N#Cc1c(NC(=O)c2cccc(C(F)(F)F)c2)sc2c1CCC(O)=C2,63.1%
13,O=C(CNc1nc(-c2ccccc2)cs1)Nc1cccc([N+](=O)[O-])c1,-92.2% (active)
14,O=C1Nc2cc(Cl)ccc2/C1=C/c1ccc(OCc2ccc(Br)cc2F)cc1,-54.8% (active)
15,CC1(C)CC[C@]2(C(=O)NCCCNCCCCNCCCN)CC[C@]3(C)C(=CC[C@@H]4[C@@]5(C)Cc6c([nH]c7ccccc67)C(C)(C)[C@@H]5CC[C@]43C)[C@H]2C1,96.9%
16,COc1cc2c(cc1OC)CN(CCCCOc1cc(O)c3c(=O)cc(-c4ccccc4)oc3c1)CC2,117%
17,CCCn1c(=O)c2[nH]c(-c3ccc(OCc4nc5ccc(C#N)cc5[nH]4)cc3)nc2n(CCC)c1=O,107%

row,Structure (SMILES),growth
1,O=c1[nH]c2ccc(Cl)cc2cc1CSc1ccc(Nc2nccc(-c3ccc4ccccc4c3)n2)cc1,79.8%
2,COc1cc(C2CC(c3ccc(C)cc3)=Nc3c(N)nc(N)nc3N2)ccc1Oc1nc(Nc2ccc(F)cc2)nc(N(C)C)n1 (stereo not drawn),101%
3,COc1cc2c3c(n(CCCNC(C)C)c(=O)c2cc1OC)-c1nc2c(cc1C3=O)OCO2,97.2%
4,CC(=O)NNc1ccc2nnc(-c3ccc(Br)cc3)n2n1,103%
5,Cc1ccc(-c2nc3ccc(C(=O)N=Nc4c(O)[nH]c5ccc([N+](=O)[O-])cc45)cc3[nH]2)cc1,107%
6,COc1cc(OC(F)(F)F)ccc1C(=O)Nc1sc2c(c1C#N)CCC(=O)C2,94.2%
7,COc1ccc(CN2[C@@H](C(=O)NCc3ccc(C(=O)NO)cc3)Cc3c([nH]c4ccccc34)[C@@H]2C)cc1,16.5%
8,Cc1cccc2cc(-c3cc(-c4ccccc4)nc(=S)[nH]3)c(Cl)nc12,136%
9,COc1ccc(-c2cc(-c3cc(C(=O)c4ccccc4)n4ccc(C)cc34)nc(N)c2C#N)cc1,92.4%
10,NC(=Nc1ccc(OCCCCCCCCn2ccnn2)cc1)c1ccccc1,70.9%
11,COc1ccc(C=CC(=O)c2ccc(-n3c(C)nc4c(cnn4-c4ccccc4)c3=O)cc2)cc1,86.8%
12,CCOC(=O)C1=C(N)N(c2ccc(Cl)cc2)C2=C(C(=O)CC(C)(C)C2)C1c1ccc(N2CCOCC2)cc1 (stereo not drawn),98%
13,CC1=N/C(=C\c2ccc(N(C)C)cc2)C(=O)N1CCc1ccc(S(N)(=O)=O)cc1,110%
14,CC(C)(C)Nc1nc2cc(Cl)c(Cl)cc2nc1S(C)(=O)=O,99.8%
15,CNC(=O)c1cc(-c2ccc(NC(=O)Nc3ccc(C)cc3)cc2)nc2cccnc12,108%
16,COc1cccc(-c2ccc(/C=N/NC(=O)c3[nH]c4ccc(Br)cc4c3-c3ccccc3)o2)c1,70.4%
17,COc1ccc(-c2cc(-c3cc(C(=O)c4ccc(Br)cc4)n4ccc(C)cc34)nc(N)c2C#N)cc1,132%
